Assay outcomes as filed in PubChem BioAssay.
USP17 inh = inhibitors of human USP17 deubiquitinase | Ubiquitin carboxyl-terminal hydrolase 17-like protein 5 (Homo sapiens), A8MUK1 | purified USP17, Ub-rhodamine cleavage fluorescence, 3 h | inhibition, % at 50 µM | actives 6.5% (n = 47,000) | AID 1645855, 2021
USP28 inh = inhibitors of human USP28 deubiquitinase; Ubiquitin carboxyl-terminal hydrolase 28 (Homo sapiens), Q96RU2; purified USP28, Ub-rhodamine cleavage fluorescence, 30 min; inhibition, % at 25 µM; actives 3% (n = 47,000)
OTUD3 block = inhibitors of human OTUD3 deubiquitinase; OTU domain-containing protein 3 (Homo sapiens), Q5T2D3; purified OTUD3, Ub-rhodamine fluorescence, 2 h; inhibition, % at 25 µM; actives 0.7% (n = 47,000)
USP30 inh = inhibitors of human USP30 deubiquitinase. Ubiquitin carboxyl-terminal hydrolase 30 (Homo sapiens), Q70CQ3. purified USP30, Ub-rhodamine cleavage fluorescence. inhibition, % at 25 µM. AID 1645860, 2021. actives 5.3% (n = 47,000)
USP8 inh = inhibitors of human USP8 deubiquitinase | purified USP8, Ub-rhodamine cleavage fluorescence, 30 min | inhibition, % at 20 µM | actives 4.2% (n = 47,000) | AID 1645853, 2021
Target sequence (P40818 whole entry, looked up): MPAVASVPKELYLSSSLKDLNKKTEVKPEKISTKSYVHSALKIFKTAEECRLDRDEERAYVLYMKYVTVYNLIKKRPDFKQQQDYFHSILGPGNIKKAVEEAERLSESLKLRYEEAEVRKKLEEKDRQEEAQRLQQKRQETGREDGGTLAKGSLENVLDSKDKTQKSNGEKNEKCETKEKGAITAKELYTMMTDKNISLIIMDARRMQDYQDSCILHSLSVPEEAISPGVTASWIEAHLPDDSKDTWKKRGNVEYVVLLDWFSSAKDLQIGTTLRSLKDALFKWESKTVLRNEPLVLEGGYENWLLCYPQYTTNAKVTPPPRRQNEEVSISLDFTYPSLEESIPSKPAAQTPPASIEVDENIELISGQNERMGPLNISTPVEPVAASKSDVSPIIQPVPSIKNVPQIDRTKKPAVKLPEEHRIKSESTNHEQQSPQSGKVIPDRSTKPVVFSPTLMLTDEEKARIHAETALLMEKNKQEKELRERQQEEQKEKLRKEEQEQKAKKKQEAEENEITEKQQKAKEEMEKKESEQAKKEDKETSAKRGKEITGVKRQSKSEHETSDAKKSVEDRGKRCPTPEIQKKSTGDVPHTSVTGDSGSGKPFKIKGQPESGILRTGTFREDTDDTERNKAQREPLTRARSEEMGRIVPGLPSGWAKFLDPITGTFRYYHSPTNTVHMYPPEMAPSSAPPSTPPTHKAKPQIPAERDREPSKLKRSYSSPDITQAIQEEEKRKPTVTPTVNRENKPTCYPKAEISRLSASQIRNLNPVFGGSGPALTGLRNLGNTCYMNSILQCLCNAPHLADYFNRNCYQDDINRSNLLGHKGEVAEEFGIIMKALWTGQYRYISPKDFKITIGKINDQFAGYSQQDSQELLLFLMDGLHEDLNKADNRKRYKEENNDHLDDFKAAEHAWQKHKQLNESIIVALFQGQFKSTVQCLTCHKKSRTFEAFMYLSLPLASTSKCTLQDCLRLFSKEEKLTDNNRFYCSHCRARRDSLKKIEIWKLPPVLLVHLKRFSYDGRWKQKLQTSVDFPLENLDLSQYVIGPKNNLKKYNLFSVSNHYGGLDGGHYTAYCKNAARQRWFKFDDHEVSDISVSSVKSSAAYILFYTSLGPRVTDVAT
USP10 inh = inhibitors of human USP10 deubiquitinase. Ubiquitin carboxyl-terminal hydrolase 10 (Homo sapiens), Q14694. purified USP10, Ub-rhodamine fluorescence, 60 min. inhibition, % at 20 µM. actives 1.1% (n = 47,000)
A number is an active result; 0 = inactive; - = no result given. The list is not random: actives were taken first. Their share in the collection is about 13%. Cut-off read from the data, not from the text of the source: active = inhibition above about 30%; inactive = the rest.

SMILES	USP17 inh	USP28 inh	OTUD3 block	USP30 inh	USP8 inh	USP10 inh
CCc1nc(-c2ccc(C)c(S(=O)(=O)NCC(C)c3ccccc3)c2)no1 (centres undefined)	0	0	0	0	0	0
O=C(COc1ccc2c(c1)OCO2)Nc1ccc2c(c1)OCCO2	0	36	0	0	0	0
Cc1nc2c(C)cccn2c(=O)c1NC(=O)COc1ccc(Cl)cc1	0	0	0	0	0	0
O=C(Nc1ccc2c(c1)OCO2)c1ccc2nc(C(F)(F)F)sc2c1	0	0	0	0	55	0
Cc1ccc(-c2cnc([C@@H]3COCCN3Cc3ncc[nH]3)[nH]2)cc1	0	0	0	0	0	0
O=C(c1ccc(C(F)(F)F)cc1)N1CCN(Cc2cc(=O)n3ccsc3n2)CC1	0	0	0	0	0	0
Cc1cc(O)c2c3c(c(O)c4c(c13)O[C@@H](C)C4(C)C)C(=O)C2=O	83.4	30.6	0	0	0	0
O=c1c2cnc(N3CCCCC3)nc2ccn1CC1CCCO1 (centres undefined)	0	0	0	0	0	0
Cc1ccc(C)c(NC(=O)c2c(C)sc3c(=O)n(C(C)C)cnc23)c1	44.1	0	0	45.3	0	0
Cc1[nH]nc(C(F)(F)F)c1N	0	0	0	0	0	0
Cc1ccc(NC(=O)c2cccc(-c3nc(-c4ccccc4)no3)c2)nc1	35.3	0	0	0	0	0
CC1=C(C(=O)OC2CCCCCC2)C(c2ccccc2[N+](=O)[O-])CC(=O)N1 (centres undefined)	0	0	0	0	62.3	0
COc1ccc(C(CNC(=O)c2cc(=O)[nH]c3ccccc23)N2CCCC2)cc1 (centres undefined)	0	0	0	0	0	0
COc1ccc(/C=N/OCc2nc3c4c(ncn3n2)Oc2c(c(C)nn2-c2ccc(Cl)cc2)C4c2ccco2)cc1OC (centres undefined)	0	0	0	0	0	0
COc1cc(O)cc2c1C(=O)OC(C)CCCC(O)CCC2 (centres undefined)	0	0	0	0	0	0
O=C1C2=C(C(c3ccccc3)=NCCN2)C(c2cccc(F)c2)N1c1ccccc1 (centres undefined)	0	0	0	31.8	0	0
COc1ccc(C(=O)CSc2nc3ccccc3n2C)c(F)c1	0	0	0	0	0	0
Cn1c(SCc2ccccc2Cl)nnc1-c1csc(-c2cccnc2)n1	0	0	0	0	0	0
Cc1cc(-c2ccccc2)cc(C2CCCN(C(=O)c3ccccc3)C2)n1 (centres undefined)	0	0	0	0	0	0
CC(=O)c1ccc(NC(=O)COC(=O)c2c[nH]c3ccccc23)cc1	34	-	0	-	0	0
COc1cccc(-c2ccc(SCC(=O)Nc3ccc(F)c(F)c3)nn2)c1	0	0	0	0	32	0
O=C(CN1CC[C@@]2(O)CCCC[C@H]2C1c1ccc2c(c1)OCO2)Nc1ccccc1 (some centres undefined)	0	0	0	0	0	0
O=C(Cc1ccc2c(c1)CCO2)Nc1ccc(-c2cn3ccsc3n2)cc1	36.2	0	0	0	0	0
Cc1cc(C(=O)N2CC[C@@H]3OCCN(S(C)(=O)=O)[C@H]3CC2)no1	0	0	0	0	0	0
Cc1nc2ccccn2c1C1(O)C(=O)Nc2c(Cl)cc(Cl)cc21 (centres undefined)	52	0	0	0	88	0
SMILES	USP17 inh	USP28 inh	OTUD3 block	USP30 inh	USP8 inh	USP10 inh
O=C(Nc1ccccc1)N1CCC(CCOc2ccccc2)CC1	0	0	0	0	0	0
CN(C)S(=O)(=O)c1ccc(N2CCCC2)c(C(=O)Nc2ccc(-c3cn4ccsc4n3)cc2)c1	52.0	32.3	0	38.0	0	0
CS(=O)(=O)N1CCc2cc(C(=O)Nc3ccc(Cc4ccncc4)cc3)ccc21	0	75	0	0	0	0
Cc1c2oc3c(C)ccc(C(=O)N[C@@H]4C(=O)N[C@H](C(C)C)C(=O)N5CCC[C@H]5C(=O)N(C)CC(=O)N(C)[C@@H](C(C)C)C(=O)O[C@@H]4C)c3nc-2c(C(=O)N[C@@H]2C(=O)N[C@H](C(C)C)C(=O)N3CCC[C@H]3C(=O)N(C)CC(=O)N(C)[C@@H](C(C)C)C(=O)O[C@@H]2C)c(N)c1=O	35	0	0	0	0	0
CCc1ccc(NC(=O)Cn2c(=O)n(C)c(=O)c3nscc32)cc1	38.9	0	0	0	0	0
CC(C)c1noc(-c2ccn3c(CC(=O)Nc4ccccc4)nnc3c2)n1	0	0	0	0	39.7	0
N#Cc1ccc(Cl)cc1NC(=O)COC(=O)c1n[nH]c2ccccc12	0	0	0	0	34	0
COc1ccc(S(=O)(=O)N2CCN(C(=O)c3cc(C)nc4ccccc34)CC2)cc1	0	0	0	0	0	0
Clc1cccc(-n2ccc(-c3cnccn3)n2)c1	0	0	0	0	0	0
COc1ccc2c(c1)CCc1c(C(=O)NCc3cccnc3)noc1-2	47	0	0	53	0	0
O=C(CC1C(=O)N(C2CCCC2)c2nc3ccccc3n21)NCc1ccccc1 (centres undefined)	0	0	0	0	0	0
CCOc1ncccc1C(=O)Nc1ccnn1Cc1ccccc1	0	0	0	0	0	49.9
CCc1ccc(NC(=O)Cn2cnc3c(nc4n3CCCCC4)c2=O)cc1	0	0	0	0	0	0
Cc1ccccc1NS(=O)(=O)c1cc2c3c(c1)CCC(=O)N3CCC2	0	0	0	0	0	0
COc1ccc(C2C3=C(CC(c4ccco4)CC3=O)Nc3ccccc3N2C(C)=O)cc1 (centres undefined)	38	0	0	0	56	0
COc1cc(OC)c2c(=O)cc(-c3ccccc3)oc2c1OC	0	0	0	37	0	0
O=C(Cc1ccc(Cl)c(Cl)c1)Nc1cccc2ncccc12	0	0	0	0	0	0
Cn1nc(Cn2ccnc2)c2c1CN(C(=O)c1ccccc1)C2	0	0	0	0	0	0
CCc1ccccc1NC(=O)CN1C=NS(=O)(=O)c2ccccc21	0	0	0	0	0	0
CC(C)NC(=O)COc1cccc(-c2noc(-c3ccc(F)cc3)n2)c1	0	0	0	0	0	0
CC(C)CNc1ncnc2c1sc1nc(-c3ccccc3)c3c(c12)CCC3	-	0	0	0	39	0
COc1ccc(C(=O)Nc2ccc3c(c2)OCCCO3)cn1	0	32	0	0	0	0
Cc1ccc(NC(=O)c2ccc3nn(CC(=O)Nc4ccc(C)cc4C)c(=O)n3c2)cc1	0	0	0	0	53	0
Nc1cc(C2CCN(S(=O)(=O)c3ccc4c(c3)CCCC4)CC2)no1	0	0	0	48	0	0
COc1ccccc1CC(=O)N1CCCC1c1cc(C)no1 (centres undefined)	-	0	0	0	0	0
Cc1ccc(C2C3=C(CC(c4ccc(Cl)cc4)CC3=O)Nc3ccccc3N2C(=O)c2ccccc2)cc1 (centres undefined)	0	0	0	36	0	0
